The full data set covers some 8,800 targets. This sample favours those with a hit. About 0.5% of all pairs of compound and target were hits. Unmarked numbers belong to inactive results.
What was measured:
Assay in all cases: log2 fold change, soluble protein after heating vs DMSO (PISA); higher = thermal stabilisation; K562 lysate, 10 uM; active = over 0.2 and 3.5 SD of the protein, either way, in both replicates (recomputed)
vemurafenib = compound: CCCS(=O)(=O)Nc1ccc(F)c(C(=O)c2c[nH]c3ncc(-c4ccc(Cl)cc4)cc23)c1F [vemurafenib]
In short: (§1)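 Quantification was by TMTpro 16plex LC-MS/MS with equalised channel sums, applied to the supernatant after 21,000xg for 90 min. Samples were crude K562 extract at 1 mg/mL protein in PBS pH 7.4 with 1 mM MgCl2, treated with 10 μM compound for 30 min, heated for 3 min across 48°C-58°C, pooled and brought to 0.5% NP-40 at 4°C. Values are log-two fold changes in thermal stability relative to solvent controls, from duplicates.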

[1] = compound: CCCS(=O)(=O)Nc1ccc(F)c(C(=O)c2c[nH]c3ncc(Cl)cc23)c1F
In short: as §1

barasertib = compound: CCN(CCCOc1ccc2c(Nc3cc(CC(=O)Nc4cccc(F)c4)[nH]n3)ncnc2c1)CCOP(=O)(O)O [barasertib]
In short: as §1

[2] = compound: CC[C@@H]1C(=O)N(C)c2cnc(Nc3ccc(C(=O)NC4CCN(C)CC4)cc3OC)nc2N1C1CCCC1
In short: as §1

volasertib = compound: CC[C@@H]1C(=O)N(C)c2cnc(Nc3ccc(C(=O)N[C@H]4CC[C@H](N5CCN(CC6CC6)CC5)CC4)cc3OC)nc2N1C(C)C [volasertib]
In short: as §1

[3] = compound: CCn1c(C(=O)N(C2CC2)C2CC2)cc2c3c(ncn3C)c(Nc3cc(C)n(C)n3)nc21
In short: as §1

[4] = compound: CCn1cc(-c2ccnc3[nH]c(-c4cccc(CN(C)C)c4)cc23)c(-c2ccc(NC(=O)N(C)C)cc2)n1
In short: as §1

[5] = compound: CN1CCC(CNc2ccc3ncc(-c4cccc(OC(F)(F)F)c4)n3n2)CC1
In short: as §1

saracatinib = compound: CN1CCN(CCOc2cc(OC3CCOCC3)c3c(Nc4c(Cl)ccc5c4OCO5)ncnc3c2)CC1 [saracatinib]
In short: as §1

sotrastaurin = compound: CN1CCN(c2nc(C3=C(c4c[nH]c5ccccc45)C(=O)NC3=O)c3ccccc3n2)CC1 [sotrastaurin]
In short: as §1

alvocidib = compound: CN1CC[C@H](c2c(O)cc(O)c3c(=O)cc(-c4ccccc4Cl)oc23)[C@H](O)C1 [alvocidib]
In short: as §1

Tubastatin A = compound: CN1CCc2c(c3ccccc3n2Cc2ccc(C(=O)NO)cc2)C1 [Tubastatin A]
In short: as §1

[6] = compound: CNC(=O)C1=CC=CC=C1NC2=NC(=NC=C2Cl)NC3=C(C=C(C=C3)N4CCOCC4)OC
In short: as §1

defactinib = compound: CNC(=O)c1ccc(Nc2ncc(C(F)(F)F)c(NCc3nccnc3N(C)S(C)(=O)=O)n2)cc1 [defactinib]
In short: as §1

[7] = compound: CNc1nc(-c2ccc3c(N)n[nH]c3c2)cc(N2C[C@@H](C(=O)NC3CCCCC3)CC[C@H]2C)n1
In short: as §1

encorafenib = compound: COC(=O)N[C@@H](C)CNc1nccc(-c2cn(C(C)C)nc2-c2cc(Cl)cc(NS(C)(=O)=O)c2F)n1 [encorafenib]
In short: as §1

[8] = compound: COC(=O)[C@H](CCSC)NC(=O)C1=C(C=C(C=C1)NC[C@H](CS)N)C2=CC=CC=C2
In short: as §1

alisertib = compound: COc1cc(Nc2ncc3c(n2)-c2ccc(Cl)cc2C(c2c(F)cccc2OC)=NC3)ccc1C(=O)O [alisertib]
In short: as §1

[9] = compound: COc1cc2nc(-c3cc(F)ccc3O)nc(N[C@@H]3CNC[C@H]3C(C)(C)O)c2cc1OC
In short: as §1

gefitinib = compound: COc1cc2ncnc(Nc3ccc(F)c(Cl)c3)c2cc1OCCCN1CCOCC1 [gefitinib]
In short: as §1

Sequence of UniProt Q16594 (Q16594 whole entry, looked up): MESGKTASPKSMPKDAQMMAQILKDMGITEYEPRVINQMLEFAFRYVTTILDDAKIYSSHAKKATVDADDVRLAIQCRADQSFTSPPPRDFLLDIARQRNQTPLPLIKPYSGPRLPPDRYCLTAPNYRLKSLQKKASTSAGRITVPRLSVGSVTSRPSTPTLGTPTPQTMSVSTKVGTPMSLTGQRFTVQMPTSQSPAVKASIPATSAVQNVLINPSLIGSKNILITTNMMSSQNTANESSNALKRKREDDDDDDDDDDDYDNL
Sequence of UniProt Q13188 (Q13188 whole entry, looked up): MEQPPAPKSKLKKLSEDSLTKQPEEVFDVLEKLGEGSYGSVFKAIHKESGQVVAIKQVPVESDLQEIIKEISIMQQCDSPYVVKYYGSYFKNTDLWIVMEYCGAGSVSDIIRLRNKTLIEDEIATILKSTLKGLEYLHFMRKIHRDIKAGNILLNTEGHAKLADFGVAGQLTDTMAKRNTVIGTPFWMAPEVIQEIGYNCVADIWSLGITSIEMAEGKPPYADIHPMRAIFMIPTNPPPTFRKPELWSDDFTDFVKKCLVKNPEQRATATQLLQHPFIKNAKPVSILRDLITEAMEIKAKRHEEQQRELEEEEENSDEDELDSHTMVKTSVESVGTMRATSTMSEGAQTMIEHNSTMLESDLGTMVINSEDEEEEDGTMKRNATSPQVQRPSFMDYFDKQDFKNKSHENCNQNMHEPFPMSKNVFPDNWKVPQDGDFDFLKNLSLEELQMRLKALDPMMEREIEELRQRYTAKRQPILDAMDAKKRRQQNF
Sequence of UniProt Q53T94 (Q53T94 whole entry, looked up): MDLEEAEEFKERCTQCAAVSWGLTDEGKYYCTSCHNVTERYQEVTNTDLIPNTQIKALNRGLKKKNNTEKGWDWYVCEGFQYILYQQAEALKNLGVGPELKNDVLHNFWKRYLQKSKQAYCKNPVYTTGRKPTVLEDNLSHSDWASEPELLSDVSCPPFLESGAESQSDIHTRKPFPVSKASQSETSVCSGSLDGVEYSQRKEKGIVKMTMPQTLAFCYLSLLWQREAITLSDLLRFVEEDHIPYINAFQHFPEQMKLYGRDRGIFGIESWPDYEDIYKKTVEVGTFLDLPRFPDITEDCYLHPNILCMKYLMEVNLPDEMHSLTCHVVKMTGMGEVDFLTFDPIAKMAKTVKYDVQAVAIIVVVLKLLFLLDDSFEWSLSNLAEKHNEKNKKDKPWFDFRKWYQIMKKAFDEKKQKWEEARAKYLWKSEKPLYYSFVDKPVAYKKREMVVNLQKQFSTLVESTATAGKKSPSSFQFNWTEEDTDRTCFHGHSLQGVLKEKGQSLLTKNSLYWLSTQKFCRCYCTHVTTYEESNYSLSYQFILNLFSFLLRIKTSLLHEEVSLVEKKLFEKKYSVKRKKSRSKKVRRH
Sequence of UniProt Q13148 (Q13148 whole entry, looked up): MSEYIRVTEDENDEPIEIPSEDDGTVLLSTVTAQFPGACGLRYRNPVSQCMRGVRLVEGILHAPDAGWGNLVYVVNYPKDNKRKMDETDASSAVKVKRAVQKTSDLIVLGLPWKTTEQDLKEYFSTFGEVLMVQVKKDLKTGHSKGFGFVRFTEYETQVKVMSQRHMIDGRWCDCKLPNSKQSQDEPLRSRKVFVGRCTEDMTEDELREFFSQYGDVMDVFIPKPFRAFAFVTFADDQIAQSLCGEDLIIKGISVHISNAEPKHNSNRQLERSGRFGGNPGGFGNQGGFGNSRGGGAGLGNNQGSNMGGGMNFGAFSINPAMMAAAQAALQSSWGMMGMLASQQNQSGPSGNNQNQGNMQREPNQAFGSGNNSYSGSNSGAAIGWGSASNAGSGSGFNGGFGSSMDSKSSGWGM
Sequence of UniProt Q15022 (Q15022 whole entry, looked up): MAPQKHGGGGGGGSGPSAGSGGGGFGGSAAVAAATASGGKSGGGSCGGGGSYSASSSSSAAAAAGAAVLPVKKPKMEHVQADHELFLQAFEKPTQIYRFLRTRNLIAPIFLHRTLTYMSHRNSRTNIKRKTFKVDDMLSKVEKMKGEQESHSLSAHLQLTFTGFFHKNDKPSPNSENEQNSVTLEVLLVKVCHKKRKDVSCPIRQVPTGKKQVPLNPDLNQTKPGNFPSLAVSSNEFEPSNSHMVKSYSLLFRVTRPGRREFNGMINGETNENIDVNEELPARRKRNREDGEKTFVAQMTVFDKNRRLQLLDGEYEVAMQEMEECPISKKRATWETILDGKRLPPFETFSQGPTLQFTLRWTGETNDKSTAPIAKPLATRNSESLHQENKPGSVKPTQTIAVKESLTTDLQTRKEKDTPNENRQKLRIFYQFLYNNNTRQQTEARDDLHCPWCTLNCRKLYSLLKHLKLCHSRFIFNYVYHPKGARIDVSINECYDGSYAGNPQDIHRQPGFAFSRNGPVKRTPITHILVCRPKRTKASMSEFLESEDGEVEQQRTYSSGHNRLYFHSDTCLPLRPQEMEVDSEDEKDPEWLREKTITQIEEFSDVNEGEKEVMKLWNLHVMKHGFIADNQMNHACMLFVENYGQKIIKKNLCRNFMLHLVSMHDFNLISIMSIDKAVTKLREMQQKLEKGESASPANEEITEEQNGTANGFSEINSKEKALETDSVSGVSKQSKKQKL
Sequence of UniProt Q9H668 (Q9H668 whole entry, looked up): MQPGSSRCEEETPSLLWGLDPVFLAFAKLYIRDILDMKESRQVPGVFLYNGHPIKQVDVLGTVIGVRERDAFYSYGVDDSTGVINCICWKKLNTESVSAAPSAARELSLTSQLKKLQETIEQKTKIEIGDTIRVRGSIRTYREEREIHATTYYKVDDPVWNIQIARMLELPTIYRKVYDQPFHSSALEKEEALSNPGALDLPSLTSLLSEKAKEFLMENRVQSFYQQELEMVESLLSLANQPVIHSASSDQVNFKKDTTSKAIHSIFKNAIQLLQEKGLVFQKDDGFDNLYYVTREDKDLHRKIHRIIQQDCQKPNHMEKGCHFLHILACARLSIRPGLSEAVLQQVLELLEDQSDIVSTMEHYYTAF
Sequence of UniProt P10124 (P10124 whole entry, looked up): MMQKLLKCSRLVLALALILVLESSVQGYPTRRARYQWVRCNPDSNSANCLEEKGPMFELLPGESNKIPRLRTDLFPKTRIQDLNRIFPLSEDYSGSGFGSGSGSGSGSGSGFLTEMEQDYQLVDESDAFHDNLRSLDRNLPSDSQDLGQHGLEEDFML
Sequence of UniProt Q99963 (Q99963 whole entry, looked up): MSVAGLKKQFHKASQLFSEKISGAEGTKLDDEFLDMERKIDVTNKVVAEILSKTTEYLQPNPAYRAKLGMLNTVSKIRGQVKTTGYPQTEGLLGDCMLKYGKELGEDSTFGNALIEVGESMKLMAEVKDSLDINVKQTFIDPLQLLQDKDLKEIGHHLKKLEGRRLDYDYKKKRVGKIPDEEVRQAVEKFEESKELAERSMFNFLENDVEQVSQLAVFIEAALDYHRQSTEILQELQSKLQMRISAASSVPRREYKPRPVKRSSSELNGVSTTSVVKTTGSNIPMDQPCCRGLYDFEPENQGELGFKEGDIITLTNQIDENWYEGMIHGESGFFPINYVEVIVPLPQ
Sequence of UniProt Q9H2V7 (Q9H2V7 whole entry, looked up): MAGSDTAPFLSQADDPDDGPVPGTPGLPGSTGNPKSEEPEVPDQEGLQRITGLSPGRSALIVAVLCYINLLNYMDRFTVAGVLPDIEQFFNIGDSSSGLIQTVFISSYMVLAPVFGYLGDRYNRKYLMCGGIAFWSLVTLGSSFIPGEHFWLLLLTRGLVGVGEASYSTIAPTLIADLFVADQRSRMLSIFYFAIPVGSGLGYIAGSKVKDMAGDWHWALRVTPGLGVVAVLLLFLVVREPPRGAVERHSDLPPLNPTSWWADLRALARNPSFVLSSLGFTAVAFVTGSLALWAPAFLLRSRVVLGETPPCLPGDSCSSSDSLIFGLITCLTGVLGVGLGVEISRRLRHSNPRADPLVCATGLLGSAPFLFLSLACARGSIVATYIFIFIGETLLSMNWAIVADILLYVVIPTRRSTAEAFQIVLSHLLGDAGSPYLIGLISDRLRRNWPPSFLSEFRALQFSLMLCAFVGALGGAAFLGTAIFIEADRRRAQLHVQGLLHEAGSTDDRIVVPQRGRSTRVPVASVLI
Sequence of UniProt P78314 (P78314 whole entry, looked up): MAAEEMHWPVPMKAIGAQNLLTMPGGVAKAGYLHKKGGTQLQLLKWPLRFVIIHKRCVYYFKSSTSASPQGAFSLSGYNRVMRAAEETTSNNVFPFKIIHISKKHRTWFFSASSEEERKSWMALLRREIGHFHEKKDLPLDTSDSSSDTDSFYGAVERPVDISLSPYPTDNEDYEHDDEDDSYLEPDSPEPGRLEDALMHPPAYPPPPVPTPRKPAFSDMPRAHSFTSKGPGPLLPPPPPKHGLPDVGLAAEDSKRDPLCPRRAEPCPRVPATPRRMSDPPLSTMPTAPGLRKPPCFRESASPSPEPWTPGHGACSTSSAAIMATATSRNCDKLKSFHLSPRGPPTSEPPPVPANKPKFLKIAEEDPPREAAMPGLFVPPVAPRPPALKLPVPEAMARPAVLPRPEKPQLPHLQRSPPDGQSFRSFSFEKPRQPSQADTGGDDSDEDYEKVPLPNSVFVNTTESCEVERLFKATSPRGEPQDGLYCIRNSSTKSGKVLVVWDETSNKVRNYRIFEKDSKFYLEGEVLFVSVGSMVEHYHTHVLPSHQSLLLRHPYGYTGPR

| Target | log2 fold change (vemurafenib) | log2 fold change [1] | log2 fold change (barasertib) | log2 fold change [2] | log2 fold change (volasertib) | log2 fold change [3] | log2 fold change [4] | log2 fold change [5] | log2 fold change (saracatinib) | log2 fold change (sotrastaurin) | log2 fold change (alvocidib) | log2 fold change (Tubastatin A) | log2 fold change [6] | log2 fold change (defactinib) | log2 fold change [7] | log2 fold change (encorafenib) | log2 fold change [8] | log2 fold change (alisertib) | log2 fold change [9] | log2 fold change (gefitinib) |
| --- | --- | --- | --- | --- | --- | --- | --- | --- | --- | --- | --- | --- | --- | --- | --- | --- | --- | --- | --- | --- |
| TAF9 (UniProt Q16594) | -0.028 | -0.092 | -0.001 | -0.031 | 0.063 | 0.002 | 0.238 (active) | -0.006 | 0.056 | -0.001 | 0.032 | -0.026 | 0.014 | -0.03 | -0.004 | 0.099 | -0.041 | 0.004 | 0.038 | 0.084 |
| STN1 (UniProt Q9H668) | 0.047 | -0.389 | 0.114 | -0.071 | -0.068 | -0.016 | -0.179 | 0.31 |  | -0.025 | -0.078 | -0.032 | 0.173 | 0.016 |  | 0.024 | -0.149 | -0.026 | -0.562 (active) | 0.053 |
| SH3BP2 isoform 4 (UniProt P78314) | 0.087 | -0.017 | -0.075 |  | -0.052 | 0.029 | -0.04 | 0.089 | 0.006 | 0.02 | -0.023 | 0.026 | 0.03 | -0.054 | 0.099 |  |  |  | 0.053 |  |
| SUZ12 (UniProt Q15022) | 0.012 | 0.022 | -0.012 | 0.024 | -0.001 | 0.012 | -0.026 | -0.002 | -0.019 | 0 | -0.004 | -0.012 | 0.009 | 0.049 | 0.027 | 0 | 0.101 | -0.057 | -0.062 | 0.062 |
| SPNS1 (UniProt Q9H2V7) | 0 | 0.036 | -0.004 | 0.154 | -0.004 | -0.097 | -0.014 | 0.064 | -0.006 | 0.02 | -0.118 | 0.034 | 0.06 | 0.095 | -0.03 | 0.019 | -0.031 | 0.047 | 0.019 | -0.015 |
| SH3GL3 isoform 3 (UniProt Q99963) | 0.08 | 0.012 | 0.063 | -0.032 | -0.049 | -0.051 | -0.761 (active) | 0.33 | -0.008 | 0.035 | -0.263 | -0.14 | 0.024 | -0.063 | 0.15 | 0.072 | -0.041 | -0.076 | 0.09 | 0.041 |
| TARDBP (UniProt Q13148) | 0.027 | 0.016 | 0.151 | 0.007 | -0.125 | 0.169 | -0.008 | -0.069 | 0.058 | -0.032 | -0.006 | -0.318 (active) | -0.044 | 0 | -0.139 | 0.181 | 0.137 | 0.012 | -0.004 | 0.06 |
| SYK (UniProt P43405) | 0.184 | 0.065 | 0.092 |  | 0.027 | -0.123 | -0.644 (active) | -0.001 | -0.041 | 0.068 | -0.142 | -0.015 | -0.009 | -0.105 | 0.115 | 0.01 | 0.154 |  | 0.11 | -0.004 |
| TAF1B (UniProt Q53T94) | 0.397 | -0.217 | 0.11 | -0.212 | -0.057 | -0.039 | -0.12 | 0.166 | 0.045 | 0.055 | 0.175 | -0.083 |  | -0.024 | 0.614 | 0.073 | -0.13 | -0.177 | -0.047 | 0.016 |
| TAPT1 (UniProt Q6NXT6) | 0.031 | 0.043 | -0.039 | 0.024 | 0.028 | -0.026 | -0.229 (active) | 0.106 | -0.014 | -0.002 | -0.101 | 0.037 | -0.086 | 0.047 | 0.056 | 0.053 | -0.074 | -0.016 | -0.006 | 0.055 |
| SRGN (UniProt P10124) | 0.177 | 0.093 | -0.033 | 0.059 | -0.086 | -0.005 | -0.022 | 0.101 | 0.043 | 0.069 | -0.509 (active) | 0.027 | 0.048 | 0.175 | 0.065 | 0.014 | -0.055 |  | 0.026 |  |
| STK3 isoform 2 (UniProt Q13188) | 0.046 | 0.04 | 0.032 |  | -0.047 | -0.012 | -0.017 | 0.216 | -0.01 | 0.142 |  | -0.075 |  | 0.205 | 0.015 | -0.046 | -0.068 |  | 0.269 | 0.002 |

Source: the supplement of paper PMC10849652
